Measured values reported in the supplement of paper PMC10646978.
± gives the standard deviation.

What follows are molecules tested on RAW-Dual (murine macrophage reporter line) (assay: NF-kB reporter (SEAP) activity fold change vs agonist alone; higher = enhanced NF-kB activity). Conditions: modulator concentration 10 µM; agonist: MPLA […].
In short: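 Compound reached 10 μM final in each well by pin transfer, onto RAW-Dual murine macrophage reporter cells seeded at 50 000 per well in 384-well plates. After 1 hour at 37 °C, the cells were stimulated overnight with a PRR agonist. SEAP in the supernatant was read with QUANTI-Blue at 620 nm absorbance for NF-κB, and Lucia luciferase was read with QUANTI-Luc luminescence for IRF. Each signal was turned into fold change against the mean agonist-only control on the same plate, and two replicate plates were averaged with propagated errors.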
With `Cc1nc2sccn2c(=O)c1CCN1CCC(=C(c2ccc(F)cc2)c2ccc(F)cc2)CC1` the NF-kB reporter was 0.901 ± 0.053. Molecule `Cn1cnc([N+](=O)[O-])c1Sc1ncnc2nc[nH]c12` has an NF-kB reporter of 0.983 ± 0.077. `CNC(=O)c1ccc2cc(C3(O)CCn4cncc43)ccc2c1` (stereo not given) showed an NF-kB reporter of 0.937 ± 0.052. For `CCOC(=O)CN1CCOCCOCCN(CC(=O)OCC)CCOCCOCC1`, the NF-kB reporter was 0.957 ± 0.067. Molecule `CCN(CC)CCNC(=O)c1c(C)[nH]c(/C=C2\C(=O)Nc3ccc(F)cc32)c1C.O=C(O)C[C@H](O)C(=O)O` has an NF-kB reporter of 0.636 ± 0.061. In the case of `Cc1cc(C)n(CC2CCN(Cc3ccc(Br)cc3)CC2)n1`, the NF-kB reporter is reported as 0.74 ± 0.049. Work on `O=C(NC(=S)Nc1ccc2[nH]c(=O)[nH]c2c1)c1ccc(F)cc1` yielded an NF-kB reporter of 0.933 ± 0.064. For `C=C1CCC(NS(=O)(=O)c2ccc(-c3coc(C)n3)cc2)CC1`, the NF-kB reporter was 1.14 ± 0.062. `CC(=O)N1CCN(C(=O)Cn2cnc(-c3ccc(C)cc3)cc2=O)CC1` showed an NF-kB reporter of 1.06 ± 0.14. With `Cc1[nH]c(=O)c(C#N)cc1-c1ccncc1` the NF-kB reporter was 2.34 ± 1.3. In the case of `O=C(NCCOc1cccc2ccccc12)Nc1cc(F)c(F)cc1Cl`, the NF-kB reporter is reported as 0.854 ± 0.053. Work on `Cc1cc(C)n(CCCN2C(=O)c3cccc4cccc(c34)C2=O)n1` yielded an NF-kB reporter of 0.955 ± 0.11. Work on `CC(C)(C)C(O)/C=C/c1ccc2c(c1)OCO2` (stereo not given) yielded an NF-kB reporter of 1.03 ± 0.055. Molecule `CN(C)c1ccc(O)c2c1C[C@H]1C[C@H]3[C@H](N(C)C)C(O)=C(C(N)=O)C(=O)[C@@]3(O)C(O)=C1C2=O.Cl` has an NF-kB reporter of 0.959 ± 0.03. `CN(C)c1ccc(C=C2C(=O)C(=O)c3ccccc32)cc1Br` gave an NF-kB reporter of 0.999 ± 0.036. With `Cc1cccc(C)c1NC(=O)CC(C)c1ccccc1` (stereo not given) the NF-kB reporter was 1.2 ± 0.14. For `Cc1cc(CCNC(=O)c2cc3ccccc3s2)nn1C`, the NF-kB reporter was 0.991 ± 0.064. Molecule `CCSc1nc(-c2cccs2)cc(C(F)(F)F)c1C#N` has an NF-kB reporter of 1.66 ± 0.063. Work on `CCN(CC)c1ccc(C=C(C#N)c2n[nH]c(N)c2C#N)c(OC)c1` yielded an NF-kB reporter of 0.976 ± 0.092. Molecule `Cc1ncsc1C(=O)NC1CCC(F)(F)CC1` has an NF-kB reporter of 0.991 ± 0.033. For `Nc1ccccc1NC(=O)c1ccc(CNC(=O)OCc2cccnc2)cc1`, the NF-kB reporter was 1.96 ± 0.052. `COc1cc(=O)n(C)cc1C(=O)Nc1cccnc1` gave an NF-kB reporter of 1.06 ± 0.065. In the case of `CC1=C(C(=O)N2CCOCC2)C(c2cccs2)NC(=O)N1` (stereo not given), the NF-kB reporter is reported as 0.965 ± 0.076. Work on `CCCCNc1ccc(C(=O)OCCN(C)C)cc1.Cl` yielded an NF-kB reporter of 0.987 ± 0.055. `CC(O)(CNC(=O)NCc1ccc(F)cc1)c1ccc(-c2ccccc2)cc1` (stereo not given) was tested, and the NF-kB reporter was 0.873 ± 0.077. `O=C(Nc1ccc(S(=O)(=O)Nc2nccs2)cc1)c1c(F)cccc1F` showed an NF-kB reporter of 0.922 ± 0.06. Work on `Cc1ccc(Cn2c(N)nc3ccccc32)cc1` yielded an NF-kB reporter of 1.09 ± 0.098. Work on `Cc1ccc(Sc2c(C)nn(-c3ccccc3)c2OC(=O)C(C)(C)C)cc1` yielded an NF-kB reporter of 0.928 ± 0.12. `Oc1c(Cl)cc(Cl)cc1C=Nc1cc(Cl)cc(Cl)c1` gave an NF-kB reporter of 0.761 ± 0.066. With `CC(=O)Nc1ccc(O)cc1` [Prestw-868] the NF-kB reporter was 0.965 ± 0.082. Work on `Cc1onc(-c2ccccc2)c1-c1ccc(S(N)(=O)=O)cc1` yielded an NF-kB reporter of 1.25 ± 0.3. Molecule `Ic1cccc(Cn2nnc(-c3ccccc3)n2)c1` has an NF-kB reporter of 1.38 ± 0.15. `COC(=O)C1C(=O)CC(C)(O)C(C(=O)OC)C1c1ccc2c(c1)OCO2` (stereo not given) gave an NF-kB reporter of 0.958 ± 0.085. `CCCCSc1nnc2c(n1)OC(c1cccc(C)n1)Nc1ccc(Br)cc1-2` (stereo not given) was tested, and the NF-kB reporter was 0.97 ± 0.045. `CC(=O)Oc1cc2c(s1)CCN(C(C(=O)C1CC1)c1ccccc1F)C2.Cl` (stereo not given) was tested, and the NF-kB reporter was 0.77 ± 0.043. `CCN(CC)c1ccc(NC(=O)C(C)(C)C)cc1` gave an NF-kB reporter of 0.98 ± 0.12. `COC(=O)c1cc(Br)ccc1NC(=O)c1ccccc1` gave an NF-kB reporter of 1.03 ± 0.18. `CCCCc1oc2ccc(NS(C)(=O)=O)cc2c1C(=O)c1ccc(OCCCN(CCCC)CCCC)cc1.Cl` was tested, and the NF-kB reporter was 1.3 ± 0.14. Work on `CCC1OC(=O)C(C)C(OC2CC(C)(OC)C(O)C(C)O2)C(C)C(OC2OC(C)CC(N(C)C)C2O)C(C)(O)CC(C)CN(C)C(C)C(O)C1(C)O` (stereo not given) yielded an NF-kB reporter of 1.19 ± 0.029. In the case of `O=C1OCCN1C1CCN(C(=O)C2(c3ccc(F)cc3)CC2)C1` (stereo not given), the NF-kB reporter is reported as 1.06 ± 0.074.
